About 14,000 (4.5%) of roughly 310,000 compounds showed an effect of 50% or more. The effect is printed as a negative number. What follows is part of a selection rich in strong results, with near analogues and random picks from the rest.
The molecules below were run against human ether-à-go-go-related gene (hERG) potassium channel (human, UniProt Q12809) (assay: primary screen, population patch clamp on CHO cells stably expressing hERG; higher = less effect of the substance).
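Note: peak tail current of the secondary pulse compared with the same well before compound.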

Sequence of human ether-à-go-go-related gene (hERG) potassium channel (Q12809 whole entry, looked up): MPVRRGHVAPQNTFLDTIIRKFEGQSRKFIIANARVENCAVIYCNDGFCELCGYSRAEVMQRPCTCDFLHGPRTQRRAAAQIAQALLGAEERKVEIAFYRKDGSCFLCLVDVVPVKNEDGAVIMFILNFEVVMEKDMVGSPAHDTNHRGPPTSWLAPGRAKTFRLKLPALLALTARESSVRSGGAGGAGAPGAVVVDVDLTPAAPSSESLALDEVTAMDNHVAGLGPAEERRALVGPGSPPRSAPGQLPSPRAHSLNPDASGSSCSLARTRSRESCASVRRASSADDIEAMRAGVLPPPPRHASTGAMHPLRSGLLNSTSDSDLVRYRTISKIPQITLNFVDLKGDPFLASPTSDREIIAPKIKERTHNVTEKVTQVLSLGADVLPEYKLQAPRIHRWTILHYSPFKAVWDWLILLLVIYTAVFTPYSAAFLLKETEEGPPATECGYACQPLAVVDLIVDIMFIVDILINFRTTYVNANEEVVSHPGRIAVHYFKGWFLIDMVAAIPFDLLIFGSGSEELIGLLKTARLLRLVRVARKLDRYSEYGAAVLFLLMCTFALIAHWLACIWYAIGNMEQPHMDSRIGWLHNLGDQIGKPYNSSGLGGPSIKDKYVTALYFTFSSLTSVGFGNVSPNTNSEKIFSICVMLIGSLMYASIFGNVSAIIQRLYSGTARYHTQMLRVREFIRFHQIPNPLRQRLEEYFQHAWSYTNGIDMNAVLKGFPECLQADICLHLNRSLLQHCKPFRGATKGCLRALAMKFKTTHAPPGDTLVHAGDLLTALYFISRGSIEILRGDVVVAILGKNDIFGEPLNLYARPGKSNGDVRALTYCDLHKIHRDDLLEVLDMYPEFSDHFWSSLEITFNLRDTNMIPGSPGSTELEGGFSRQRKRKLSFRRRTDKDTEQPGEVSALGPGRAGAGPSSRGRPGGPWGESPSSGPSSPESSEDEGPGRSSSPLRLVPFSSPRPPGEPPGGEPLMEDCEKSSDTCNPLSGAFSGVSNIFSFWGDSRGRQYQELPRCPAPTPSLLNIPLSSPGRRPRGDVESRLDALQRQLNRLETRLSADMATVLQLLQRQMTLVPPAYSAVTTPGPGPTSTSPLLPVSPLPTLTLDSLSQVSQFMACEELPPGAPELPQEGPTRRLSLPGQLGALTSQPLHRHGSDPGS

Row | SMILES | hERG current change (%, negative = inhibition) at 10uM
1 | Cc1cccc(C)c1OCC(O)CN1CCc2ccccc2C1.Cl (stereo not shown) | -64.2%
2 | COc1ccc(C(C(O)C(=O)c2c[nH]c3ccccc23)N2CCN(c3ccc(OC)cc3)CC2)cc1 (stereo not shown) | -7.36%
3 | COc1ccc(C(=O)/C(=C\c2ccco2)N2C=CC=CC2=C(C#N)C#N)cc1 | -72%
4 | CC(=O)Nc1c2c(nn1-c1cccc(Cl)c1)CS(=O)C2 (stereo not shown) | -1.6%
5 | N#CCC(=O)Nc1ccc(C(=O)OCC(=O)Nc2ccccc2-c2ccccc2)cc1 | 9.2%
6 | O=S(=O)(NCc1cn2ccsc2n1)c1cccs1 | 15.6%
7 | Cc1nc2nc(NC(=O)c3ccco3)nn2c(C)c1Cl | -1.18%
8 | COc1ccc(S(=O)(=O)N2CCN(Cc3ccc(Cl)cc3)CC2)cc1 | -10.8%
9 | OCCOc1ccc(CN2CCCC(N3CCN(c4ccc(F)cc4)CC3)C2)cc1 (stereo not shown) | -69.8%
10 | CC(C)NC(=O)c1sc2c(c1C(=O)Nc1cccnc1)CCCC2 | -69.7%
11 | O=C1C2C3C=CC(C3)C2C(=O)N1c1ccc(-c2nc3ccccc3o2)cc1 (stereo not shown) | 15.6%
12 | C=CCn1c(N2CCN(c3ccc(OC)cc3)CC2)nc2c1c(=O)[nH]c(=O)n2C | -24.6%
13 | O=C(NCCCN1CCOCC1)c1ccc2ccccc2c1 | -2.68%
14 | CC(C)n1c(O)c(N=NC(=O)CNC(=O)Cc2ccc(Cl)cc2)c2ccccc21 | -39.1%
15 | OC(CNCc1ccccc1)c1ccccc1 (stereo not shown) | 4.68%
16 | O=C(COC(=O)CNS(=O)(=O)c1ccccc1)NC12CC3CC(CC(C3)C1)C2 | -18%
17 | O=c1nc2ccccc2c2n1CC(CN1CCN(c3cccc(Cl)c3)CC1)N2 (stereo not shown) | -63.3%
18 | Cc1ccc(-c2nn(C)c(=O)c3ccccc23)cc1CNC(=O)c1ccco1 | -36.7%
19 | COc1cc(OC)cc(C(=O)NCC(=O)OC2CCCCC2=O)c1 (stereo not shown) | -27.6%
20 | Cc1sc(NC(=O)CSc2nnc(C(C)C)n2C)c(C#N)c1C | -1.79%
21 | O=C(CCn1nc(-c2ccc(Cl)cc2)ccc1=O)NCc1ccccn1 | -32%
22 | COc1ccc(OCC(O)CN(C2CCCCC2)C2CCCCC2)cc1.Cl (stereo not shown) | -59.5%

Row | SMILES | hERG current change (%, negative = inhibition) at 10uM
23 | Cn1c(=O)oc2cc(S(=O)(=O)CCC(=O)N3CCN(c4ccccc4F)CC3)ccc21 | 1.03%
24 | Cc1ccc(CN2C3=NCCN3c3ccccc32)cc1.Cl | -68.3%
25 | O=C(c1ccco1)N1CCN(C2CC(=O)N(c3ccc(F)c(Cl)c3)C2=O)CC1 (stereo not shown) | -14.2%
26 | CCS(=O)(=O)n1nc(-c2ccccc2)nc1NCc1ccco1 | -29.9%
27 | O=C(Nc1ccccc1Oc1cccnc1)C1CCCN(Cc2ccc(F)cc2)C1 (stereo not shown) | -36.2%
28 | Cn1c(N)c(S(=O)(=O)N2CCCC2)c(=O)n(C)c1=O | 26.2%
29 | Cc1cccc(C(=O)NCCCNC(=O)c2cccc(C)c2)c1 | -3.67%
30 | Cc1ccc(C)c(OCC(O)CN2CCC(C)CC2)c1C (stereo not shown) | -33.6%
31 | COc1ccc(C(CC(=O)O)NC(=O)COc2ccc(C)cc2)cc1OC (stereo not shown) | 15.2%
32 | CN(CC(=O)Nc1ccc(F)c(F)c1)S(=O)(=O)c1cccc2nsnc12 | -26.1%
33 | O=C(Cn1cnc2ccccc2c1=O)NCCC(=O)Nc1ccc2c(c1)OCO2 | 16.4%
34 | CC(=O)C(Sc1ccc2nnc(-c3ccc(F)cc3)n2n1)C(C)=O | 8.13%
35 | Cc1ccccc1C1CCCN(Cc2nc(CC3CC3)no2)C1 (stereo not shown) | -12.7%
36 | O=C(NCc1ccccn1)c1ccc(OC2CCN(Cc3ccc(F)cc3F)CC2)cc1 | -25.9%
37 | Cc1ccc2cc(CN(C)S(C)(=O)=O)c(=O)[nH]c2c1 | 26.9%
38 | O=C(O)c1ccc2cc(-c3ccccc3)[nH]c2c1 | -30.8%
39 | COc1ccc(CC2(CO)CCN(C(=O)NCc3ccccc3)CC2)cc1 | -2.8%
40 | O=C(CN1c2cccc3cccc(c23)S1(=O)=O)Nc1ccccc1 | 24.3%
41 | CCOC(=O)C1(Cc2ccccc2)CCN(Cc2cccc3nccnc23)CC1 | -59.9%
42 | Cc1ccc(S(=O)(=O)N(CC(O)CN2CCOCC2)c2cccc([N+](=O)[O-])c2)cc1 (stereo not shown) | -34.5%
43 | COC(=O)C1=C(C)N(Cc2ccccc2)C(=NCCc2ccccn2)N[C@H]1c1cccc(F)c1 | -60.4%
44 | COc1ccccc1C(=O)C1CCCN(Cc2cnc(C)s2)C1 (stereo not shown) | -8.13%

Row | SMILES | hERG current change (%, negative = inhibition) at 10uM
45 | CC(C)Cc1ccc(CN2CCCC(NC(=O)CSc3nncn3C)C2)cc1 (stereo not shown) | -23.7%
46 | O=C1CS/C(=N\N=C\c2ccccc2Cl)N1CC1CC1 | 12.3%
47 | Cc1oc(-c2ccc(Cl)cc2)nc1CS(=O)CC(=O)NCCN1CCCCCC1 (stereo not shown) | -39.4%
48 | CN(C)CCOC(c1ccc(Cl)cc1)c1ccccn1.O=C(O)/C=C/C(=O)O (stereo not shown) | -43%
49 | CCOc1ccccc1-n1c(=O)c2ccccc2c2ccccc2c1=O | -6.99%
50 | NS(=O)(=O)c1cccc(C(=O)NC2CCSc3ccccc32)c1 (stereo not shown) | 7.91%
51 | Cc1ccc(S(=O)(=O)N(CC(=O)NCc2ccncc2)C2CCCCC2)cc1 | -63%
52 | Cc1ccc(C(C)C)c(OCC(O)CN2CCN(CCO)CC2)c1.Cl (stereo not shown) | -13.9%
53 | CCc1ccc(N2CCN(CCNC(=O)Nc3ccc(OC)cc3)CC2)cc1 | -29.9%
54 | Cc1cccc2c(=O)c(C(=O)NCCc3ccccc3)c[nH]c12 | 21.9%
55 | CCN(CC)CCOC(=O)c1ccc(Cl)cc1Cl.Cl | -55.4%
56 | Cl.NS(=O)(=O)c1ccc(CCNCc2cccs2)cc1 | 4.04%
57 | Cc1cccc(-c2c3c(=O)n(C)c(=O)n(C)c3cn2-c2ccccc2O)c1 | 1.06%
58 | Cc1ccc(C)c(-c2cc(C(=O)Nc3cccnc3)c3ccccc3n2)c1 | -61%
59 | COc1ccc(C(=O)c2c[nH]c(C(=O)N=CN(C)C)c2)cc1 | 10.2%
60 | CCCCNC(=S)N(C)/N=C/c1ccc(OCC(=O)Nc2ccc(OC)cc2)c(OC)c1 | -4.23%
61 | Cc1ccc(CN2C3=NCCCN3c3ccccc32)cc1.Cl | -61.2%
62 | O=C(CCN1C(=O)COc2ccccc21)N1CCN(c2ccccc2)CC1 | -15%
63 | COc1ccc(NC(=O)c2cc3ccccc3o/c2=N\NS(=O)(=O)c2ccc(C)cc2)cc1 | -13.6%
64 | Cc1cccn2c(=O)nc(SCC(=O)NCc3ccc4c(c3)OCO4)nc12 | -27.1%
65 | Cc1ccc(S(=O)(=O)N2CCN(C(=O)COC(=O)c3c(C)noc3C)CC2)c(C)c1 | -18.8%
66 | O=C(CSc1nnc(C2CC2)n1CC1CCCO1)Nc1ccc(Cl)cc1 (stereo not shown) | -56.8%

Row | SMILES | hERG current change (%, negative = inhibition) at 10uM
67 | CCCCn1c(SCC(=O)Nc2cccc(OC)c2)nc2ccc(N3CCOCC3)cc2c1=O | -9.77%
68 | CCc1ccc2[nH]c(=O)c(CN(CCN(CC)CC)C(=S)NCc3ccco3)cc2c1 | -67.9%
69 | Cc1nc(C(F)(F)F)nc(Nc2ccc(Br)cc2)c1C#N | 12.2%
70 | COCCNCCCOc1ccc(Br)cc1Cl.O=C(O)C(=O)O | -31.8%
71 | O=C(c1ccc2nc3ccccc3c(=O)n2c1)N1CCN(Cc2ccc3c(c2)OCO3)CC1 | -60.9%
72 | CN(C)CCCN(C(=O)c1cccc(N2C(=O)CCC2=O)c1)c1nc2cc3c(cc2s1)OCO3.Cl | -24%
73 | Cc1nonc1CN(C)C(=O)c1cc(COc2ccc(F)cc2Cl)on1 | -4.29%
74 | Cn1c(=O)c2[nH]c(-c3ccc(S(=O)(=O)O)cc3)nc2n(C)c1=O.O | 10.2%
75 | Cc1ccc2[nH]c3c(c2c1)CN(C(=O)CN1CCCCC1)CC3 | -31.8%
76 | CC(C)c1ccccc1NC(=O)COC(=O)Cc1c[nH]c2ccccc12 | 7.28%
77 | CC(C)(/C=N/O)N(O)C=C1C=CC(=O)C=C1 | 5.81%
78 | Cc1cc(=O)oc2cc(OCC(=O)NC3CCCCC3)ccc12 | -60.7%
79 | CCOc1ncccc1C(=O)OCC(=O)c1cc(C)n(Cc2ccco2)c1C | -7.34%
80 | COc1cc(C(=O)N/N=C/c2cc([N+](=O)[O-])cs2)cc(OC)c1OC | -8.26%
81 | COc1cc(C2Nc3ccccc3C(=O)N2c2ccccc2)c(Br)cc1OCC(=O)O (stereo not shown) | 0.108%
82 | COc1cc(NC(=O)CN2C(=O)NC(c3ccccc3)(c3ccccc3)C2=O)cc(OC)c1 | 5.79%
83 | CCCCOc1ccc(/C=C/C2=CC(C)(C)NC(=S)N2)cc1OCC | 7.58%
84 | Cc1ccc(Nc2cc(C)nc3c(C)cccc23)cc1 | -53.3%
85 | CC(=O)NCC(=O)N1CCCC(C(=O)c2ccc3c4c(cccc24)CC3)C1 (stereo not shown) | 8.94%
86 | COc1ccccc1C(=O)N/N=C(\C)c1ccc(NC(=O)C2CC2)cc1 | -3.62%
87 | COc1ccc(CNc2ncnc3ccccc23)cc1 | 21.7%
88 | CC(=O)c1ccc(OCC(=O)N2CCN(S(=O)(=O)c3ccc(C)cc3C)CC2)cc1 | -61.6%
